VHR inh color: VHR1 phosphatase inhibitors, primary screen, biochemical, colorimetric, HTS; Dual specificity protein phosphatase 3 (Homo sapiens), P51452; recombinant VHR phosphatase, colorimetric substrate read-out; inhibition, % at 20 µM; 50,000 compounds, 0.7% hits; AID 1992, 2009; in the data active means inhibition above about 60%
Target sequence (P51452 whole entry, looked up): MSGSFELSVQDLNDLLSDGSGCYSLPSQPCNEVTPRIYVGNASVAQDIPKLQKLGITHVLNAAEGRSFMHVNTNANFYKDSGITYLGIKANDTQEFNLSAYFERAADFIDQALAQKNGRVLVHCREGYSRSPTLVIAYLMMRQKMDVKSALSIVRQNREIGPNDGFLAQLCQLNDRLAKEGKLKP
Active calls of the source: *. This excerpt belongs to a sample that is enriched for hits.

SMILES	VHR inh color
Cc1ccccc1OCCNC(=O)CCc1ccccc1	-1
COc1ccc(-c2csc(Nc3ccccc3)n2)cc1	8
CCOC(=O)c1c(NC(=O)c2ccccc2)sc2c1CCN(Cc1ccccc1)C2	53
COc1ccc(CC2S/C(=N\N=C\c3ccc(C(C)C)cc3)NC2=O)cc1 (stereo not drawn)	-8
CCOc1cc(/C=C2/SC(=O)NC2=O)ccc1OCc1ccc(Cl)cc1	-6
O=C1C2C3C=CC(C3)C2C(=O)N1c1cc(Cl)ccn1 (stereo not drawn)	8
CCC(=O)N1c2ccccc2NC2=C(C(=O)CC(c3ccc(OC)cc3)C2)C1c1ccccc1 (stereo not drawn)	-6
O=C1C(Cl)=C(NCc2ccccc2)C(=O)N1c1ccccc1	9
Cc1ccc2nc(-c3ccc(-c4ccccc4)cc3)oc(=O)c2c1	-14
Cc1ccc(-n2cc(/C=c3\sc4nc5cc(C)c(C)cc5n4c3=O)cn2)cc1C	3
CC(C)(O)C#Cc1ccc(C(=O)OCC(=O)c2ccc([N+](=O)[O-])cc2)cc1	22
O=C1NC(=S)N(c2ccc(Cl)cc2)C(=O)/C1=C/C=C/c1ccccc1	52
Cc1cc(=O)oc2cc(OCC(=O)Nc3sc4c(c3C(N)=O)CCC4)ccc12	78*
CCc1c(C)c2ccc(OC)c(C)c2oc1=O	7
O=C1c2cccc3c4ccccc4n(c23)C(=O)C1(O)O	90*
CN1C(=O)NC(=O)/C(=C\c2ccc(N3CCCC3)cc2)C1=O	2
Cc1cc2[nH]c(=O)cc(-c3ccccc3)n2n1	-13
Cc1ccc(-n2c(C)cc(C=C3C(=O)NC(=S)NC3=O)c2C)cc1C	16
Cc1[nH]c2ccccc2c1/C=C/c1nc2ccccc2c(=O)n1C	-3
O=C(COc1ccccc1Cl)NCCc1nc2ccccc2[nH]1	0
CCNc1nc(NS(=O)(=O)c2ccc(C)cc2)nc(SC)n1	0
COC(=O)C1=C(C)NC(=O)NC1c1ccc(OC(=O)c2cccs2)c(OC)c1 (stereo not drawn)	-11
COc1ccc(NC(=O)COc2ccc(C)c(C)c2)cc1	16
CCOc1ccc(N2Cc3ccccc3C2)cc1	-7
O=C1C(=O)c2ccccc2C(Cl)=C1Cl	-7
SMILES	VHR inh color
Cc1c(NC(=O)COc2ccc(Cl)cc2Cl)cccc1[N+](=O)[O-]	-11
COc1cccc2c1NC(c1cccc3ccccc13)C1CC=CC21 (stereo not drawn)	88*
Cc1ccc(/C=N/N=C2\NC(=O)C(C)S2)cc1 (stereo not drawn)	-1
O=C1CC(c2ccccc2)CC2=C1C(c1coc3ccccc3c1=O)Nc1ccccc1N2 (stereo not drawn)	112*
COc1ccc(C2=CC(c3cccs3)C=C(c3ccc(OC)cc3)O2)cc1	60*
COC(=O)C1=C(C)N(C)C(C)=C(C(=O)OC)C1c1cc(OC)c(OC)c(OC)c1	-2
O=C(CC1CCCCC1)Nc1ccccc1	97*
O=c1[nH]c(=O)n(-c2ccccc2Cl)c(O)c1C=C1C=CC=N1	2
O=C1C=CC(=O)C(/C(=C/NCc2ccccc2)[N+](=O)[O-])=C1	86*
CCC1=NN2C(=N)/C(=C/c3ccc(-c4ccc(C)c(Cl)c4)o3)C(=O)N=C2S1	5
CCCn1c(/C=C(/OC(=O)c2ccccc2)c2ccccc2)nc2ccccc21	-14
Cc1ccc(NC(=O)CSC(N)=O)cc1C	4
Oc1c(C2=NCCCCC2)c2ccccc2n1-c1c(Cl)cccc1Cl	6
COc1cc(C2CC(=O)Nc3c2ccc2ccccc32)cc(Br)c1OC (stereo not drawn)	103*
COC(=O)c1sc(NC(=O)COc2ccc3ccccc3c2)c(C(N)=O)c1C	97*
Cc1c(Cl)cccc1N=Cc1ccc([N+](=O)[O-])o1	14
Cc1cccc(NC(=O)C2C3C=CC(C3)C2C(=O)O)n1 (stereo not drawn)	-4
O=C(O)CCCCCN1C(=O)C(=O)/C(=C(/O)c2ccc(F)cc2)C1c1ccc2c(c1)OCO2 (stereo not drawn)	1
Cc1sc(NC(=O)c2ccc(F)cc2)nc1C12CC3CC(CC(C3)C1)C2	-26
CN(C)c1ccc(/C=C/C=N/N=c2\sc3ccccc3n2C)cc1	13
COc1ccc(S(=O)(=O)N2CCN(C(=O)c3cccc(F)c3)CC2)cc1	-21
COc1ccc(CCNCc2ccccc2Cl)cc1OC	25
COc1cc(OC)cc(C(=O)Nc2cc(Cl)ccc2C)c1	-6
CCc1ccc(-c2csc(N3N=C(c4cccs4)CC3c3ccc(F)cc3)n2)cc1 (stereo not drawn)	-8
O=C1NC(=S)NC(=O)C1=Cc1ccc(-c2ccccc2C(=O)O)o1	23
SMILES	VHR inh color
COc1cccc(C2CC(=O)Nc3c2cc(Br)c2ccccc32)c1OC (stereo not drawn)	6
CC(=O)c1ccc(NC(=O)c2ccc(-c3ccc(Cl)cc3Cl)o2)cc1	0
COc1ccc(C2CC(=O)Nc3c2cc(Br)c2ccccc32)cc1OC (stereo not drawn)	67*
O=S(=O)(c1ccc(Cl)cc1)N1CCN(Cc2ccc3c(c2)OCO3)CC1	-2
Cc1ccc(S(=O)(=O)Oc2cccc(/C=C3/SC(=S)N(Cc4ccccc4)C3=O)c2)cc1	108*
C=CCN1C(=O)/C(=C\c2cc(Br)ccc2OCCOc2cccc(OC)c2)SC1=S	-9
COC(=O)C1=C(C)N(C)C(C)=C(C(=O)OC)C1c1cc(Br)c(OC)c(OC)c1	116*
Cc1ccc(-n2cc(C=C3C(=O)NC(=O)NC3=O)cn2)cc1C	105*
Cc1[nH]n(-c2ccccc2)c(=O)c1C=O	-35
O=C1NN(c2ccc(Cl)c(Cl)c2)C(=O)/C1=C/c1cccc(Br)c1	32
Cc1ccc(NC(=O)C(Cl)Cl)c(Br)c1	2
CCCN1CCC(=NNC(=O)c2ccccc2O)CC1	-14
O=C(Nc1cccc(Br)c1)C1C2CCC3C(CCC21)C3(Cl)Cl (stereo not drawn)	-2
Cc1c(N2C(=O)S/C(=C\c3cccc([N+](=O)[O-])c3)C2=O)c(=O)n(-c2ccccc2)n1C	2
CC1=C(C(=O)OC(C)C)C(c2ccccc2Cl)CC(=O)N1 (stereo not drawn)	29
O=C(Nc1ccccc1C(F)(F)F)c1ccc(Cl)cc1Cl	-20
N#CC1=C(S)NC(=O)C(C#N)C12CCCCC2 (stereo not drawn)	81*
CCOC(=O)c1[nH]cnc1C(=O)Nc1ccc(Br)cc1	-22
CCN1C(=O)/C(=C\c2cc(Cl)ccc2OCc2ccccc2)SC1=S	105*
CN1CCC(=NNC(=O)c2cccc([N+](=O)[O-])c2)CC1	-14
CC(=O)Nc1nonc1-c1nc2ccccc2n1Cc1ccc(C(C)(C)C)cc1	-11
CCOc1ccc(Nc2nc(-c3c(C)nc4cc(C)ccn34)cs2)cc1	88*
CCOC(=O)c1c(NC(=O)c2ccc(OC)c(OC)c2)sc(C(=O)N(CC)CC)c1C	-6
CCOC(=O)C1=NNC2(c3ccc(Cl)cc3)C(=O)N(c3cccc(OC)c3)C(=O)C12 (stereo not drawn)	100*
O=C(Nc1nccs1)C1(c2ccccc2)CC1(Cl)Cl (stereo not drawn)	-6
COc1cc(C2CC(=O)Nc3c2cc(Br)c2ccccc32)cc(OC)c1OC (stereo not drawn)	4
COc1cc(/C=C2\C(=O)NC(=O)N(Cc3ccccc3)C2=O)ccc1OCC(N)=O	-1
COc1ccc(-c2c(C#N)c(N)n3c(nc4ccccc43)c2C#N)cc1OC	69*

Assay outcomes from PubChem BioAssay.
